# In paper PMC7862700, “An all-to-all approach to the identification of sequence-specific readers for epigenetic DNA modifications on cytosine”:
# What was measured:
# Assay in all cases: DAPPL (digital affinity profiling via proximity ligation, sequencing); 10 mM Tris-HCl pH 7.5, 50 mM NaCl, 1 mM DTT, 4% glycerol, room temperature, 30 min; GST-TFs on glutathione beads, 16-mer random dsDNA library, 0.1% formaldehyde crosslink after washing; high values mean tight binding
# FLI1 = molecular target: T1, FLI1 (Homo sapiens, UniProt Q01543 1-452); conditions: protein: recombinant; tags: N-terminal GST; dsDNA, one strand shown
# T1 sequence: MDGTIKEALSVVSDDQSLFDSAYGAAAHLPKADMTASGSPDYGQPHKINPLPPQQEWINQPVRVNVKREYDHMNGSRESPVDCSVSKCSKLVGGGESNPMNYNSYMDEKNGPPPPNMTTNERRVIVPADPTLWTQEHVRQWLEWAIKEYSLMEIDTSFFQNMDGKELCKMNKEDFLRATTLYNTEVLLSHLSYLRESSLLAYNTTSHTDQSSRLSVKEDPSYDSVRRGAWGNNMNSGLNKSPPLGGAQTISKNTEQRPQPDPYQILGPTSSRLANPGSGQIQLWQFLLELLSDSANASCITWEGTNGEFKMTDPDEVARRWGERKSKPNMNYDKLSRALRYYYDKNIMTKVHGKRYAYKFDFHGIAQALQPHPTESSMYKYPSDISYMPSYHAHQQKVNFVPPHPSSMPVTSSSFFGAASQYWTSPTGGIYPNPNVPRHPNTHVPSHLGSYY
# Procedure, shortened: (§1)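 GST fusions of human transcription factors were expressed in yeast and captured with glutathione beads. Once given DNA barcodes and pooled alongside a tag-only sample, they were incubated for 30 min at room temperature with 200 nmole of a random double-stranded 16-mer DNA library in Tris/NaCl/DTT/glycerol buffer, then washed, crosslinked (0.1% formaldehyde), proximity-ligated, PCR-amplified and sequenced on an Illumina NextSeq500. The binding signal of each hexamer is its read frequency for a factor divided by its frequency for the tag-only sample.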
# ELK1 = molecular target: T2, ELK1 (Homo sapiens, UniProt P19419 1-428); conditions: protein: recombinant; tags: N-terminal GST; dsDNA, one strand shown
# T2 sequence: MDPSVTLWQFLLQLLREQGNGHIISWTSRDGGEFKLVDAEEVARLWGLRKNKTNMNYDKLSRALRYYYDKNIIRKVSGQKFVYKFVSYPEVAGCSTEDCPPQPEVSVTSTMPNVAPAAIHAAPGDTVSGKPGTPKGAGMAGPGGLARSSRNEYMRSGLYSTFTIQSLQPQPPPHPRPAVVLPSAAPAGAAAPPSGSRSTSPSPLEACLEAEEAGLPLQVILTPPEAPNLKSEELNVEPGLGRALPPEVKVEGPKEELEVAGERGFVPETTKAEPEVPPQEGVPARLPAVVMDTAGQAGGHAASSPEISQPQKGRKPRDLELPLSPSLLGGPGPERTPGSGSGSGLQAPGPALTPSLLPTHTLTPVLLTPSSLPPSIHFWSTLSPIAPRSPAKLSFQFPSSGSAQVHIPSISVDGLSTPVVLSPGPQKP
# Procedure, shortened: as §1
# GABPA = molecular target: T3, GABPA (Homo sapiens, UniProt Q06546 1-454); conditions: protein: recombinant; tags: N-terminal GST; dsDNA, one strand shown
# T3 sequence: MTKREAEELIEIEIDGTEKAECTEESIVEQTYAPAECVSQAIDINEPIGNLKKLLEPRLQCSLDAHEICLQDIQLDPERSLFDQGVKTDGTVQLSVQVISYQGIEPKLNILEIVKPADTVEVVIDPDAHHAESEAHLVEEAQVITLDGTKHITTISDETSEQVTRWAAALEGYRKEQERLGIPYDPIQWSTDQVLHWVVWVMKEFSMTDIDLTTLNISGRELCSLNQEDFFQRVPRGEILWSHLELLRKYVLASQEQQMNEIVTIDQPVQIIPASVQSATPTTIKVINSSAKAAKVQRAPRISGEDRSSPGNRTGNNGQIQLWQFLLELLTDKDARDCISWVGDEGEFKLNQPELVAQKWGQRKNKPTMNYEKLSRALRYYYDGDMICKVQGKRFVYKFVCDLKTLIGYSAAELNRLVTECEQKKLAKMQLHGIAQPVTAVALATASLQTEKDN
# Procedure, shortened: as §1
# ERG = molecular target: T4, ERG (Homo sapiens, UniProt P11308 1-479); conditions: protein: recombinant; tags: N-terminal GST; dsDNA, one strand shown
# T4 sequence: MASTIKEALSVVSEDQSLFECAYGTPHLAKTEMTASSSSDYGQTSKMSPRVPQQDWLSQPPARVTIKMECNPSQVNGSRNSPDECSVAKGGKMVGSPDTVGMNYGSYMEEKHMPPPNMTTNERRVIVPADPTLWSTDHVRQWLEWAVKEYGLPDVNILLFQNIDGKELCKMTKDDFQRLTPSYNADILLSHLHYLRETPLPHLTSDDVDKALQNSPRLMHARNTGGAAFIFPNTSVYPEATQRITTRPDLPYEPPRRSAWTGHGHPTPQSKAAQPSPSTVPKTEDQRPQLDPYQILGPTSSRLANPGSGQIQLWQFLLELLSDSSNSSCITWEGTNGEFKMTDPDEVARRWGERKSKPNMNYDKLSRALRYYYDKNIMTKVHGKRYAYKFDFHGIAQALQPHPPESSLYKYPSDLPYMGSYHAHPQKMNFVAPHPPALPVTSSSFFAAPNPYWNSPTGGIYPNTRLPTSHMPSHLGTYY
# Procedure, shortened: as §1
# ELF1 = ELF1 (Homo sapiens, UniProt P32519 1-619); conditions: protein: recombinant; tags: N-terminal GST; dsDNA, one strand shown
# Sequence of ELF1 (P32519 whole entry): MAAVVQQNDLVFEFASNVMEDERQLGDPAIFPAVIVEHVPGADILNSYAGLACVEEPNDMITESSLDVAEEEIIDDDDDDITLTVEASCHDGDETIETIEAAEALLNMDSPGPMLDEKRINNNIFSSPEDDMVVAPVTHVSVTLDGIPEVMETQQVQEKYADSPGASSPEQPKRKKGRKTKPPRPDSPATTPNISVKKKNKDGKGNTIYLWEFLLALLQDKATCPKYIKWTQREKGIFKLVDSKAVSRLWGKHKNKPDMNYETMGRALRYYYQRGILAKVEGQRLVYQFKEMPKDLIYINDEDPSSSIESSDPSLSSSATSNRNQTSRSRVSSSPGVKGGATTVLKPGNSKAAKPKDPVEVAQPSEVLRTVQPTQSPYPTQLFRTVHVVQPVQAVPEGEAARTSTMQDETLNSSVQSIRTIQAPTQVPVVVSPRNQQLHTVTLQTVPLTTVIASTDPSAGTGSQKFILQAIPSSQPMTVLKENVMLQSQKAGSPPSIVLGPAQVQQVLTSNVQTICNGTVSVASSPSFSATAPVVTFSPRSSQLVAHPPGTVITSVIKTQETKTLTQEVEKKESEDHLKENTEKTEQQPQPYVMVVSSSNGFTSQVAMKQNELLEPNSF
# Procedure, shortened: as §1
# EHF = molecular target: T5, EHF (Homo sapiens, UniProt Q9NZC4 1-300); conditions: protein: recombinant; tags: N-terminal GST; dsDNA, one strand shown
# T5 sequence: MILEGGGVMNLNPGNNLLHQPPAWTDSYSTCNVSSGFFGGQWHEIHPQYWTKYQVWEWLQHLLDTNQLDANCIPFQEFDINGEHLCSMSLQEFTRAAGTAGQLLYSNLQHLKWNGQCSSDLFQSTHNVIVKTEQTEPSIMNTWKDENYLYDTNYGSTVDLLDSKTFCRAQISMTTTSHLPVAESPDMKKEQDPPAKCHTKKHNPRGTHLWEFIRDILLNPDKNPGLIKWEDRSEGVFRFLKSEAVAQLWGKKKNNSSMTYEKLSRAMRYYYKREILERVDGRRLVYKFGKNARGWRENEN
# Procedure, shortened: as §1
# SPI1 = SPI1 (Homo sapiens, UniProt P17947 1-270); conditions: protein: recombinant; tags: N-terminal GST; dsDNA, one strand shown
# Procedure, shortened: as §1
# SPIB = SPIB (Homo sapiens, UniProt Q01892 1-262); conditions: protein: recombinant; tags: N-terminal GST; dsDNA, one strand shown
# Sequence of SPIB (Q01892 whole entry): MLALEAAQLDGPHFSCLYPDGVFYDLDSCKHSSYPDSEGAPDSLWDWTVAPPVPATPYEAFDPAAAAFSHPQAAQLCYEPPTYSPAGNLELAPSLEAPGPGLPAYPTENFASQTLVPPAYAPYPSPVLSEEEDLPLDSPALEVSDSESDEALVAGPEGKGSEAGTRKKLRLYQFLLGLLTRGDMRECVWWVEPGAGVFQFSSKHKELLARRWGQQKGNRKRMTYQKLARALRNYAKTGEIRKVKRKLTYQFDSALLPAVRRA
# Procedure, shortened: as §1
# ELK3 = molecular target: T6, ELK3 (Homo sapiens, UniProt P41970 1-407); conditions: protein: recombinant; tags: N-terminal GST; dsDNA, one strand shown
# T6 sequence: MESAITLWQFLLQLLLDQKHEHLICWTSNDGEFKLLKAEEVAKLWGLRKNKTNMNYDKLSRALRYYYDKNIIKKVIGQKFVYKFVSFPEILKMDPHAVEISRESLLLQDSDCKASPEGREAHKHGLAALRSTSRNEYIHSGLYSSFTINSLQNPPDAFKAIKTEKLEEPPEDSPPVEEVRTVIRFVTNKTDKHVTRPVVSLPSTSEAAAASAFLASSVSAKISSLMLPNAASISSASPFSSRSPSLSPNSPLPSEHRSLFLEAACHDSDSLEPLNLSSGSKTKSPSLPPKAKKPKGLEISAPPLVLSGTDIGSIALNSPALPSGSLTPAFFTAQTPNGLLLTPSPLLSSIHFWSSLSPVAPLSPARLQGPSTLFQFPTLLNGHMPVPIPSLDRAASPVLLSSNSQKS
# Procedure, shortened: as §1
# FEV = molecular target: T7, FEV (Homo sapiens, UniProt Q99581 1-238); conditions: protein: recombinant; tags: N-terminal GST; dsDNA, one strand shown
# T7 sequence: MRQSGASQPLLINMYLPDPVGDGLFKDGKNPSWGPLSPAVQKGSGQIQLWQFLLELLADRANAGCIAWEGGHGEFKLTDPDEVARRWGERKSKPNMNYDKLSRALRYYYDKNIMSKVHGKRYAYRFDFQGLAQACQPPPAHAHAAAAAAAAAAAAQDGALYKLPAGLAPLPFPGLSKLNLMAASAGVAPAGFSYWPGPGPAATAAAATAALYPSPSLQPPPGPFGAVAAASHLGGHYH
# Procedure, shortened: as §1
# ETV5 = ETV5 (Homo sapiens, UniProt P41161 1-510); conditions: protein: recombinant; tags: N-terminal GST; dsDNA, one strand shown
# Sequence of ETV5 (P41161 whole entry): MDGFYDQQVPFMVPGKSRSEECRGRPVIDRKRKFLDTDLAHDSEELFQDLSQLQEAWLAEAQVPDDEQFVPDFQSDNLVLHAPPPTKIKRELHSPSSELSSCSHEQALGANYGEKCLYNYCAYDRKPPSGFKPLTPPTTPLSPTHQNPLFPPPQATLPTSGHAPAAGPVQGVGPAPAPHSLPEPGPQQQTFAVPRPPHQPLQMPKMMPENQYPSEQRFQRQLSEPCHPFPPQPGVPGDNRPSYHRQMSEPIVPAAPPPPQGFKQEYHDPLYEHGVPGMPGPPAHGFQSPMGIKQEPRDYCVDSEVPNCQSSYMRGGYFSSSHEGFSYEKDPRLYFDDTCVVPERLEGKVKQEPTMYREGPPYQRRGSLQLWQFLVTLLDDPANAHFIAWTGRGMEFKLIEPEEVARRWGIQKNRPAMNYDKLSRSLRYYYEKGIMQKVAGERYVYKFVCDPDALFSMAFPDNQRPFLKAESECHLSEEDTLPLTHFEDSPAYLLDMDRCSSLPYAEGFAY
# Procedure, shortened: as §1
# HSF1 = HSF1 (Homo sapiens, UniProt Q00613 1-529); conditions: protein: recombinant; tags: N-terminal GST; chain copies: 3; dsDNA, one strand shown
# Sequence of HSF1 (Q00613 whole entry): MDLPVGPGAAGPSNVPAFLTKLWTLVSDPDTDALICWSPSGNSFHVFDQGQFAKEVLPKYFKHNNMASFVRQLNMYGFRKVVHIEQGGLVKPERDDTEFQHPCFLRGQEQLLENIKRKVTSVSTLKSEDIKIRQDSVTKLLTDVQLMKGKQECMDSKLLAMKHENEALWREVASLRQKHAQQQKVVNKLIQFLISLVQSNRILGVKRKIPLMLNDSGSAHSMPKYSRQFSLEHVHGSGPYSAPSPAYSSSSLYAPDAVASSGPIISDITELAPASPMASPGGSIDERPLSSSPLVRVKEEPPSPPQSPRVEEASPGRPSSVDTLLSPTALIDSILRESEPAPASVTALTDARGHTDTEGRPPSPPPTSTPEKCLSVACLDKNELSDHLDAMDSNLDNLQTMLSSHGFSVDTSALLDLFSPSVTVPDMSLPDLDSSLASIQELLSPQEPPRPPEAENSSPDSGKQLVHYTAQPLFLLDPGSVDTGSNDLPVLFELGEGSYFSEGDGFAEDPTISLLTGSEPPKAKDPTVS
# Procedure, shortened: as §1
# SPIC = molecular target: T8, SPIC (Homo sapiens, UniProt Q8N5J4 1-248); conditions: protein: recombinant; tags: N-terminal GST; dsDNA, one strand shown
# T8 sequence: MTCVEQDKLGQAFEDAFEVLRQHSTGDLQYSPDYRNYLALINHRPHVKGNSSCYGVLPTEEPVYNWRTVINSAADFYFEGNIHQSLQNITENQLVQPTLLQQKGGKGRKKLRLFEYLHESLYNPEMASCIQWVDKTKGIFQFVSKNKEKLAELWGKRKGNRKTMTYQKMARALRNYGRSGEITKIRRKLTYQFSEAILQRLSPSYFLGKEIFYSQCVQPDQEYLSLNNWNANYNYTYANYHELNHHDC
# Procedure, shortened: as §1
# ELF4 = ELF4 (Homo sapiens, UniProt Q99607 1-663); conditions: protein: recombinant; tags: N-terminal GST; dsDNA, one strand shown
# Sequence of ELF4 (Q99607 whole entry): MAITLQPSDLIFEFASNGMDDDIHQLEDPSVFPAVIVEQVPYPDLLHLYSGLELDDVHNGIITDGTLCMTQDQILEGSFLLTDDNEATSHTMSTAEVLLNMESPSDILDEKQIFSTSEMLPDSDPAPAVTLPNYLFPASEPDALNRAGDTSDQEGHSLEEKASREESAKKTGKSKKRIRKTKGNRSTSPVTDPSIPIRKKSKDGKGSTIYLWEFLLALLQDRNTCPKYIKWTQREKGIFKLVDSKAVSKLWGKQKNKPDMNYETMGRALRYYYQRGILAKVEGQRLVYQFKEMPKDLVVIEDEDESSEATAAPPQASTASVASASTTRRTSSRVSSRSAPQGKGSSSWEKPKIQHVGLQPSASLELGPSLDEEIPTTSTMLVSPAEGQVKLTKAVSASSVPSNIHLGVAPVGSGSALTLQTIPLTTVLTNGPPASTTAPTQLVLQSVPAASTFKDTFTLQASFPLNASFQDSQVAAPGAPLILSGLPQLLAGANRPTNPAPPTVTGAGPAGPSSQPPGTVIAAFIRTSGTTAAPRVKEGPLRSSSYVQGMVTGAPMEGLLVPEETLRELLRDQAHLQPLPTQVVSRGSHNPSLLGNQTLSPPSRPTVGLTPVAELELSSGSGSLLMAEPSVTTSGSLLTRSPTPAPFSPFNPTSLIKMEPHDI
# Procedure, shortened: as §1
# ELK4 = molecular target: T9, ELK4 (Homo sapiens, UniProt P28324-2 1-405); conditions: protein: recombinant; tags: N-terminal GST; dsDNA, one strand shown
# T9 sequence: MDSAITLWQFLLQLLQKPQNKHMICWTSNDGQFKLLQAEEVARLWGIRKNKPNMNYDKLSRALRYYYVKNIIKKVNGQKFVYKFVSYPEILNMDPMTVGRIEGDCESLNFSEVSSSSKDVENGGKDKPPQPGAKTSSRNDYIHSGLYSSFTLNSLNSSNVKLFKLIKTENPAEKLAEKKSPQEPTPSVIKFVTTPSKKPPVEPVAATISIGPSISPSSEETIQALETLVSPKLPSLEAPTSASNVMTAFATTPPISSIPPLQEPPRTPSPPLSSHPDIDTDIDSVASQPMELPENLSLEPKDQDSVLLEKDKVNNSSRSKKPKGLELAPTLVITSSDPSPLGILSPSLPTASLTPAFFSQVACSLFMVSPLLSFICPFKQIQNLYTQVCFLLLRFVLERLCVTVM
# Procedure, shortened: as §1
# ETV2 = molecular target: T10, ETV2 (Homo sapiens, UniProt O00321 1-342); conditions: protein: recombinant; tags: N-terminal GST; dsDNA, one strand shown
# T10 sequence: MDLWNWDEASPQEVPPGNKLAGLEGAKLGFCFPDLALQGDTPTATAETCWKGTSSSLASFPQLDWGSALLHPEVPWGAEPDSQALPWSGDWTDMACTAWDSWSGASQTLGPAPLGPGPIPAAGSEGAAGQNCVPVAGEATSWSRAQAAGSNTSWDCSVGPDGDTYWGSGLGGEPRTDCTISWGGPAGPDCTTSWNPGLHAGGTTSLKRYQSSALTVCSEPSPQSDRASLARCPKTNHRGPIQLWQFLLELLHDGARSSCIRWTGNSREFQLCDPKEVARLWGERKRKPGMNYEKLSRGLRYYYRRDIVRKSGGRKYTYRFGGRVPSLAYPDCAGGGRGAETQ
# Procedure, shortened: as §1
# ELF3 = molecular target: T11, ELF3 (Homo sapiens, UniProt P78545 1-371); conditions: protein: recombinant; tags: N-terminal GST; dsDNA, one strand shown
# T11 sequence: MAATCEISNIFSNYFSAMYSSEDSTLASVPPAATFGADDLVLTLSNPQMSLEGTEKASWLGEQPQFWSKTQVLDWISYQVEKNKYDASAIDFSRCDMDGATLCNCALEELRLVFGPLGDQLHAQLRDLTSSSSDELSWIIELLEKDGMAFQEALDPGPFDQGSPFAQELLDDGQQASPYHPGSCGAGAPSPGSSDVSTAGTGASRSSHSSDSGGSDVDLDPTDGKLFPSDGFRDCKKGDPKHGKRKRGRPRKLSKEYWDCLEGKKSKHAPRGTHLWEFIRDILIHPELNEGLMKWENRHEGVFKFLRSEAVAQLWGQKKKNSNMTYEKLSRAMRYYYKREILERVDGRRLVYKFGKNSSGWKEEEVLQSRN
# Procedure, shortened: as §1
# CRX = CRX (Homo sapiens, UniProt O43186 1-299); conditions: protein: recombinant; tags: N-terminal GST; dsDNA, one strand shown
# Sequence of CRX (O43186 whole entry): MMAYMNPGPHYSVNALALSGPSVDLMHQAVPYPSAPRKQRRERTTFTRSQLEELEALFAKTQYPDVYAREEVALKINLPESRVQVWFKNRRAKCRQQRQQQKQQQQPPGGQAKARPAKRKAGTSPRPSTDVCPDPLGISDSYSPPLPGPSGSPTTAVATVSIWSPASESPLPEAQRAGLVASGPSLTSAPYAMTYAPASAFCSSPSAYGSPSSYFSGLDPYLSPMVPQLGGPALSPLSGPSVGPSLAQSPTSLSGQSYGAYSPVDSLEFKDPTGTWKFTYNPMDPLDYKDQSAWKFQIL
# Procedure, shortened: as §1
# ETV1 = ETV1 (Homo sapiens, UniProt P50549 1-477); conditions: protein: recombinant; tags: N-terminal GST; dsDNA, one strand shown
# Sequence of ETV1 (P50549 whole entry): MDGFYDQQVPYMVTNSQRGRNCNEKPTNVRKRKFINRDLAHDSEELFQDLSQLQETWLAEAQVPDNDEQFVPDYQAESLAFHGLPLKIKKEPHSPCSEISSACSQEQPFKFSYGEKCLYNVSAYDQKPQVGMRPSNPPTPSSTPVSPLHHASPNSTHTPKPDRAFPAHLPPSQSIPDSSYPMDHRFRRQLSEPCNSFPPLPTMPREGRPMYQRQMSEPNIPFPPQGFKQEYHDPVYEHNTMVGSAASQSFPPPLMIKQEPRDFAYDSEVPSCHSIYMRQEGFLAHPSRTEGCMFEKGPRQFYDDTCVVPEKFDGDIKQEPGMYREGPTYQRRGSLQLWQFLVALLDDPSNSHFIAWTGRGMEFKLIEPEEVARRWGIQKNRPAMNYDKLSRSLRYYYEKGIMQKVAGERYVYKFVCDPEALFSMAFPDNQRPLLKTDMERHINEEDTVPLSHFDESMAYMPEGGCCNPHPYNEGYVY
# Procedure, shortened: as §1
sequence,measurement,setting,value
CCGTTT,binding signal,FLI1,"1.47 fold enrichment (6-mer frequency, TF over GST control)"
same,binding signal,ELK1,"1.36 fold enrichment (6-mer frequency, TF over GST control)"
same,binding signal,GABPA,"1.33 fold enrichment (6-mer frequency, TF over GST control)"
same,binding signal,ERG,"1.57 fold enrichment (6-mer frequency, TF over GST control)"
same,binding signal,ELF1,"1.29 fold enrichment (6-mer frequency, TF over GST control)"
same,binding signal,EHF,"1.33 fold enrichment (6-mer frequency, TF over GST control)"
same,binding signal,SPI1,"1.56 fold enrichment (6-mer frequency, TF over GST control)"
same,binding signal,SPIB,"1.39 fold enrichment (6-mer frequency, TF over GST control)"
same,binding signal,ELK3,"1.35 fold enrichment (6-mer frequency, TF over GST control)"
same,binding signal,FEV,"1.48 fold enrichment (6-mer frequency, TF over GST control)"
same,binding signal,ETV5,"1.44 fold enrichment (6-mer frequency, TF over GST control)"
same,binding signal,HSF1,"1.12 fold enrichment (6-mer frequency, TF over GST control)"
same,binding signal,SPIC,"1.44 fold enrichment (6-mer frequency, TF over GST control)"
same,binding signal,ELF4,"1.36 fold enrichment (6-mer frequency, TF over GST control)"
same,binding signal,ELK4,"1.33 fold enrichment (6-mer frequency, TF over GST control)"
same,binding signal,ETV2,"1.31 fold enrichment (6-mer frequency, TF over GST control)"
same,binding signal,ELF3,"1.44 fold enrichment (6-mer frequency, TF over GST control)"
same,binding signal,CRX,"1.06 fold enrichment (6-mer frequency, TF over GST control)"
same,binding signal,ETV1,"1.38 fold enrichment (6-mer frequency, TF over GST control)"
